# Assay results reported in the supplement of paper PMC10849652.
# About 7,900 targets were measured; listed, in parts, are those with a hit and a random draw of the rest. About 0.6% of all pairs of compound and target were hits. A number with no mark means an inactive call.
# What was measured:
# Experiment in all cases: log2 fold change, soluble protein after heating vs DMSO (PISA); higher = thermal stabilisation; K562 cells, 10 uM, 30 min; active = over 0.2 and 3.5 SD of the protein, either way, in both replicates (recomputed)
# erlotinib = compound: C#Cc1cccc(Nc2ncnc3cc(OCCOC)c(OCCOC)cc23)c1 [erlotinib]
# Outline: (§1)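 K562 cells at 2×10^6 cells/mL were given 10 μM compound for 30 min. Aliquots then went through 3 min of heating across 48°C-58°C, were pooled, and were extracted in PBS with 0.5% NP-40 at 4°C, and the supernatant after 21,000xg for 90 min was quantified by TMTpro 16plex LC-MS/MS with channel sums equalised. Thermal stability relative to control samples, from duplicates, is given as log2 fold change.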
# [1] = compound: C/C(=N\NC(=O)C1=CC(=CC=C1)S(=O)(=O)N2CCOCC2)/C3=C(C=CC(=C3)Cl)O
# Outline: as §1
# [2] = compound: C1=CC(=C(C=C1Cl)C2=NC3=NC=CN=C3C(=N2)NC4=CC=NC=C4)F
# Outline: as §1
# [3] = compound: C1=CC(=CC=C1C2=NC3=C(N2)C=C(C=C3)C(=O)N)OC4=CC=C(C=C4)Cl
# Outline: as §1
# [4] = compound: C1=CC2=C(C=CC(=C2)/C=C\3/C(=O)NC(=NCC4=CC=CS4)S3)N=C1
# Outline: as §1
# [5] = compound: C1=CC2=NC=CN=C2C=C1/C=C/3\C(=O)NC(=O)S3
# Outline: as §1
# [6] = compound: C1=CC=C(C=C1)C2=NC(=C(N2)C3=CC=NC=C3)C4=CC(=C(C=C4)Cl)O
# Outline: as §1
# [7] = compound: C1=CC=C2C(=C1)C3=NNC4=CC=CC(=C43)C2=O
# Outline: as §1
# [8] = compound: C1CCN(C1)C(=O)NC2=CC=CC(=C2)NC3=NC=C(C(=N3)NCCC4=CN=CN4)Br
# Outline: as §1
# [9] = compound: C1CN(CCC1(CC2=CC=C(C=C2)Cl)N)C3=NC=NC4=C3C=CN4
# Outline: as §1
# IRAK-1-4 Inhibitor I = compound: C1COCCN1CCN2C3=CC=CC=C3N=C2NC(=O)C4=CC(=CC=C4)[N+](=O)[O-] [IRAK-1-4 Inhibitor I]
# Outline: as §1
# ibrutinib = compound: C=CC(=O)N1CCC[C@@H](n2nc(-c3ccc(Oc4ccccc4)cc3)c3c(N)ncnc32)C1 [ibrutinib]
# Outline: as §1
# [10] = compound: CC(=O)c1cnc2ccc(-c3cc(Cl)c(O)c(Cl)c3)nc2c1N[C@H]1CC[C@H](CN(C)C)CC1
# Outline: as §1
# ralimetinib = compound: CC(C)(C)Cn1c(N)nc2ccc(-c3[nH]c(C(C)(C)C)nc3-c3ccc(F)cc3)nc21 [ralimetinib]
# Outline: as §1
# [11] = compound: CC(C)(O)CC(=O)NCCn1ccc2ncnc(Nc3ccc(Oc4cccc(C(F)(F)F)c4)c(Cl)c3)c21
# Outline: as §1
# [12] = compound: CC(C)C1=C2N=C(C=C(N2N=C1)NCC3=CC=CC=C3)NCCCCCCN
# Outline: as §1
# [13] = compound: CC(C)C[C@@H](C=O)NC(=O)[C@H](CC(C)C)NC(=O)[C@H](CC(C)C)NC(=O)OCc1ccccc1
# Outline: as §1
# pinometostat = compound: CC(C)N(C[C@H]1O[C@@H](n2cnc3c(N)ncnc32)[C@H](O)[C@@H]1O)[C@H]1C[C@@H](CCc2nc3cc(C(C)(C)C)ccc3[nH]2)C1 [pinometostat]
# Outline: as §1
# [14] = compound: CC1=C(C(CC(=O)N1)C2=CC=C(C=C2)C(F)(F)F)C(=O)NC3=C(C=C4C(=C3)C=NN4)F
# Outline: as §1
# [15] = compound: CC1=C(C2=C(C=C1)C(=O)C3=CC=CC=C3N2CCCN)C
# Outline: as §1
# UniProt Q9Y646, sequence (Q9Y646 whole entry, looked up): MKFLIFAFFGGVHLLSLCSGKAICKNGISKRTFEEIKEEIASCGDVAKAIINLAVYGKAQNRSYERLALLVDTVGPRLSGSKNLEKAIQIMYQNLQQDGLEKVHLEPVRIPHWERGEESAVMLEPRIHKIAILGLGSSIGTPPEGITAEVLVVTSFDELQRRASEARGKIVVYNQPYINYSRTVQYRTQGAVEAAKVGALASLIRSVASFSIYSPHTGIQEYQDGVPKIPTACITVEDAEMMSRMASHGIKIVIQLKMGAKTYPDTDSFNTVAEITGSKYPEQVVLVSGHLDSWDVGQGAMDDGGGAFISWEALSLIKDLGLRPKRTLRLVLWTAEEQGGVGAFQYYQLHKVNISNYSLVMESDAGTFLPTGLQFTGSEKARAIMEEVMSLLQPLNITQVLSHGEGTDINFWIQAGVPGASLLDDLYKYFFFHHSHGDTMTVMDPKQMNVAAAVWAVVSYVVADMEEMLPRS
# UniProt Q5VT25, sequence (Q5VT25 whole entry, looked up): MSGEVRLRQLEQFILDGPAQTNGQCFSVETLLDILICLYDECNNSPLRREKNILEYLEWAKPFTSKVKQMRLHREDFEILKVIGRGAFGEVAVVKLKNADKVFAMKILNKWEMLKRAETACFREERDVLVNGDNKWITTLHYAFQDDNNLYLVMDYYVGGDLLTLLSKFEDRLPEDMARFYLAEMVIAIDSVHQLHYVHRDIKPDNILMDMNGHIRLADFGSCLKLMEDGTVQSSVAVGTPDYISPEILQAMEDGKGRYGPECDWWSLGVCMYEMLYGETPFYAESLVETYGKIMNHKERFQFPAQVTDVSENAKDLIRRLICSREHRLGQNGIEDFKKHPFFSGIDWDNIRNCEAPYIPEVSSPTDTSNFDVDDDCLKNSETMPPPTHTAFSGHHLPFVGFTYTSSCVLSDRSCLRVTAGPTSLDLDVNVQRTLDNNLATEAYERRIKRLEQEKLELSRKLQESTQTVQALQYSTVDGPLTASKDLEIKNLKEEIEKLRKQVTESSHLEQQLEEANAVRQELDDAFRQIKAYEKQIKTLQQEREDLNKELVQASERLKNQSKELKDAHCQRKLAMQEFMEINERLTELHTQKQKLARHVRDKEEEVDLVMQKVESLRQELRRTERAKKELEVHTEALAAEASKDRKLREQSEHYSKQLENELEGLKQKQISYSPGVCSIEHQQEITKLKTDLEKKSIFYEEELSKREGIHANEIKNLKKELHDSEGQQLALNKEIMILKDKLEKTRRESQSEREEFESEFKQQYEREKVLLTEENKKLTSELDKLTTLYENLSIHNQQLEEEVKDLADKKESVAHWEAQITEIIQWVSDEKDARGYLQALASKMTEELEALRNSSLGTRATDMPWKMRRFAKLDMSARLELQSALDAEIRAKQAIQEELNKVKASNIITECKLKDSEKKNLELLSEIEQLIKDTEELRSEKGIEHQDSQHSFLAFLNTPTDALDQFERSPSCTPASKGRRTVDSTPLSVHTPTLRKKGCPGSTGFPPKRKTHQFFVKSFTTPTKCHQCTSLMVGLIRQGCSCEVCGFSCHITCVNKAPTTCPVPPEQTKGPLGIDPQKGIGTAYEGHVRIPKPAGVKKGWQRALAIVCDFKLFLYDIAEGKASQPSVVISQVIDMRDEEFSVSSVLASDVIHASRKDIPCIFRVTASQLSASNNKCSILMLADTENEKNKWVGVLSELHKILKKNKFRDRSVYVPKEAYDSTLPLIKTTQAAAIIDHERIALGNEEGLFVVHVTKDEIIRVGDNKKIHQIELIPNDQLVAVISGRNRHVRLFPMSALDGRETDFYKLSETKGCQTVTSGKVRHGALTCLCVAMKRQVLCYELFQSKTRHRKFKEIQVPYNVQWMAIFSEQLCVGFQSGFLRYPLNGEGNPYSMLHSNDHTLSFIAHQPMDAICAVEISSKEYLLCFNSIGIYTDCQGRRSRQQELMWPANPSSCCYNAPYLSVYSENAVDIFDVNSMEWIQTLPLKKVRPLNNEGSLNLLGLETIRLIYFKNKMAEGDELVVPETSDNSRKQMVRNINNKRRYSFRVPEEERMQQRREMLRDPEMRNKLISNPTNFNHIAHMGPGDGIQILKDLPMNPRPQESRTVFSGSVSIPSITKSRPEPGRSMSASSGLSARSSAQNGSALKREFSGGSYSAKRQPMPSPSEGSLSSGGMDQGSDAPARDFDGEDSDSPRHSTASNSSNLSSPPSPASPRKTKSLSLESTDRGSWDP
# UniProt P12277, sequence (P12277 whole entry, looked up): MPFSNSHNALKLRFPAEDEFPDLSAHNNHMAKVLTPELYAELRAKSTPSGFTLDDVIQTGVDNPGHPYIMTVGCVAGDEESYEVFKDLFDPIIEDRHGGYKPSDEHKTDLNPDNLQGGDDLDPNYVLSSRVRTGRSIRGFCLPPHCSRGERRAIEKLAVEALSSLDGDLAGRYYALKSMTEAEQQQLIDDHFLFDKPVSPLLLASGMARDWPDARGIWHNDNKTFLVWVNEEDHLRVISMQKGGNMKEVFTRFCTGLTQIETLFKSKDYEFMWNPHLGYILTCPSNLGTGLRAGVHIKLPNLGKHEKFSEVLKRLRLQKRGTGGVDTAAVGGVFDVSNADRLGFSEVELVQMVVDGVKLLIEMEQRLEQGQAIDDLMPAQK
# UniProt Q9NRR8, sequence (Q9NRR8 whole entry, looked up): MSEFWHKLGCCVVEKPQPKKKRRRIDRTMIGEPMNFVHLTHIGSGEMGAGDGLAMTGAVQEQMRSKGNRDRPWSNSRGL
# UniProt Q9Y5P4, sequence (Q9Y5P4 whole entry, looked up): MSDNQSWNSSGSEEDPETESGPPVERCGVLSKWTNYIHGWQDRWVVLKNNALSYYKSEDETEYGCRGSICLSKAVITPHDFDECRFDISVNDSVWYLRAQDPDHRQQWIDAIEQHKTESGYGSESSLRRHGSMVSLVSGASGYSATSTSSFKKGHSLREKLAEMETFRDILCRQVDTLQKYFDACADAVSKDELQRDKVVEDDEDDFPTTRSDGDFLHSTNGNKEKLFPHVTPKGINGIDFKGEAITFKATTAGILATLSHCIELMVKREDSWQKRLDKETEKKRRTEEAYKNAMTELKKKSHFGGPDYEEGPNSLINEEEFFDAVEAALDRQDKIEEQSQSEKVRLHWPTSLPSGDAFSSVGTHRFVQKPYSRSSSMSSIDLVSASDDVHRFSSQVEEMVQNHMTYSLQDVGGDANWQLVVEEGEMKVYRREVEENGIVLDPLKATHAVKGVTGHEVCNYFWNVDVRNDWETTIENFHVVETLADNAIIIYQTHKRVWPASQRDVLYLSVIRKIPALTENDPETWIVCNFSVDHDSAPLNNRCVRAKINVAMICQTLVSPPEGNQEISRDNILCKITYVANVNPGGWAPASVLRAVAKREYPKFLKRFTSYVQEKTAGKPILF
# UniProt O75390, sequence (O75390 whole entry, looked up): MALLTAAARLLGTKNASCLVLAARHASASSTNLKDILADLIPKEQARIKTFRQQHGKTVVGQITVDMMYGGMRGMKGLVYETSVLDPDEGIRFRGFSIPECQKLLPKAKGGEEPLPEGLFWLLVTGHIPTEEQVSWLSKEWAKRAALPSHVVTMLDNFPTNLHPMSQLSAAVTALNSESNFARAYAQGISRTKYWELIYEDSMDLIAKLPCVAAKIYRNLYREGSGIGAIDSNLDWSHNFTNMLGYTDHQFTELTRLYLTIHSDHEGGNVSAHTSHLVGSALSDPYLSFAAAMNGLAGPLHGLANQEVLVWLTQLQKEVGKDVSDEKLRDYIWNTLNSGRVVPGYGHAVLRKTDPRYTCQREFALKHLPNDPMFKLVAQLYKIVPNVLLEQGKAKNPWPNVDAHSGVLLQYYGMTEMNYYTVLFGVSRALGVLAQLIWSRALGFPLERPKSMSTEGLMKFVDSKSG
# UniProt P55060, sequence (P55060 whole entry, looked up): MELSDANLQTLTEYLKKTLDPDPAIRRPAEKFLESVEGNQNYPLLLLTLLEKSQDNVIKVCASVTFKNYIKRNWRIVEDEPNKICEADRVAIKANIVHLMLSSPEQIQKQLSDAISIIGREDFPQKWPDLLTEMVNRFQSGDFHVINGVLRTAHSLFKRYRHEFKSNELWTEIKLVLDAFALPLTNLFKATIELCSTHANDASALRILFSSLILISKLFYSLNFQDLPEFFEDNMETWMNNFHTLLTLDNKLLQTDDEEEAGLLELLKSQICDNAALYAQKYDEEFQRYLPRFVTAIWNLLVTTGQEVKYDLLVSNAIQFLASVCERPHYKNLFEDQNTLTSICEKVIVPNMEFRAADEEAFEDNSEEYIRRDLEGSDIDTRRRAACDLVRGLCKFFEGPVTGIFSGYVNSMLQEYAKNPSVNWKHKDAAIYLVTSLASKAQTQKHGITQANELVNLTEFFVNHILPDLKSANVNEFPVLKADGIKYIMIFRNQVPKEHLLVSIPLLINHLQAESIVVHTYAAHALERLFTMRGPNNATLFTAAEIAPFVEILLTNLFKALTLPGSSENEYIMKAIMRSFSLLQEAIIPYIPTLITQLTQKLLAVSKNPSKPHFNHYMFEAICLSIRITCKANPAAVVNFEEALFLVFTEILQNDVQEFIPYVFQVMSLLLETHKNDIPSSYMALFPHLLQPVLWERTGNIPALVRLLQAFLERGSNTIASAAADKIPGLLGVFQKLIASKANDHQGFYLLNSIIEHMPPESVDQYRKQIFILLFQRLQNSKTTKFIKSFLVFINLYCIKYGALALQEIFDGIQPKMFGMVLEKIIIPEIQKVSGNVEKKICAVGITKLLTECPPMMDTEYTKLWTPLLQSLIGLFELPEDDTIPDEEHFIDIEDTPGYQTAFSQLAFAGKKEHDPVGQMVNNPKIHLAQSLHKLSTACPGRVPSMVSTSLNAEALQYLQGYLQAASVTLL
# UniProt P15954, sequence (P15954 whole entry, looked up): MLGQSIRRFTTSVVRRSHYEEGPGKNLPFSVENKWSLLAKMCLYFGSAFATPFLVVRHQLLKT
# UniProt Q6P5X5, sequence (Q6P5X5 whole entry, looked up): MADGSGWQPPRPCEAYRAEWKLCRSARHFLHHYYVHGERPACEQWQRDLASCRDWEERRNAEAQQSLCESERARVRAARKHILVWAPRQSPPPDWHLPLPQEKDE
# UniProt Q8NHZ8, sequence (Q8NHZ8 whole entry, looked up): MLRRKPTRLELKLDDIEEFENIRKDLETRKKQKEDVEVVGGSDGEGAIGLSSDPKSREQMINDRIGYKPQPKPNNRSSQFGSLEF
Target,log2 fold change (erlotinib),log2 fold change [1],log2 fold change [2],log2 fold change [3],log2 fold change [4],log2 fold change [5],log2 fold change [6],log2 fold change [7],log2 fold change [8],log2 fold change [9],log2 fold change (IRAK-1-4 Inhibitor I),log2 fold change (ibrutinib),log2 fold change [10],log2 fold change (ralimetinib),log2 fold change [11],log2 fold change [12],log2 fold change [13],log2 fold change (pinometostat),log2 fold change [14],log2 fold change [15]
C22orf39 (UniProt Q6P5X5),-0.256,-0.02,-0.018,0.02,-0.014,0.051,-0.023,-0.004,0.037,0.02,0.12,0.033,-0.069,-0.104,0.018,-0.587 (active),0.126,0.035,0.014,0.213
COX7C (UniProt P15954),-0.006,0.134,0.209,0.154,-0.174,0.073,0.08,0.27,-0.003,0.047,-0.013,0.057,-0.013,0.301,0.041,0.184,0.074,0.092,0.022,0.009
CERT isoform 3 (UniProt Q9Y5P4),0.05,0.083,0.018,-0.009,0.039,0.005,0.044,0,-0.054,-0.007,-0.052,0.017,-0.382 (active),0.038,0.166,0.103,0.005,0.026,-0.048,-0.033
CDC42BPA isoform 6 (UniProt Q5VT25),-0.081,0.115,-0.022,0.008,-0.337,-0.011,0.03,0.073,-0.03,-0.396,-0.025,-0.09,-1.07 (active),0.094,-0.02,-0.193,0.043,0.029,-0.192,0.132
CPQ (UniProt Q9Y646),0.013,0.002,0.051,0,0.05,0.004,0.07,0,-0.027,0.125,0.095,0.01,-0.034,-0.011,0.003,0.049,-0.032,0.007,0.023,0.006
CDC42SE1 (UniProt Q9NRR8),0.078,0.041,-0.005,0.014,0.021,0,-0.009,-0.207,0.023,-0.012,0.066,0.049,-0.004,0.021,0.042,-0.111,0.074,0.11,0.282,0.015
CDC26 (UniProt Q8NHZ8),-0.096,0.16,-0.046,0.034,-0.542 (active),0.025,0.355,0.037,-0.137,-0.022,-0.014,-0.003,0.099,0.188,0.007,-0.01,-0.04,-0.128,0.005,0.049
CCNT1 (UniProt O60563),-0.026,0.036,-0.141,0.047,-0.041,-0.05,-0.129,-0.084,-0.014,-0.059,-0.004,0.001,-0.603 (active),0.054,0.042,-0.375 (active),0.105,0.213,-0.003,-0.112
CKB (UniProt P12277),0.011,0.045,0.052,0.035,0.018,-0.038,0.01,0.065,0.022,0.027,0.014,-0.024,-0.009,-0.01,-0.077,-0.045,0.021,-0.02,-0.014,0.059
CIZ1 (UniProt Q9ULV3),0.002,0.024,0.032,0.069,0.009,0.083,-0.092,-0.085,0.034,-0.016,0.013,-0.03,-0.044,0.056,-0.056,0.035,0.053,-0.02,-0.02,-0.248 (active)
COCH (UniProt O43405),-0.083,-0.028,-0.044,0.007,-0.098,0.007,-0.002,-0.072,-0.043,-0.101,0.001,0.058,0.045,0.041,0.331 (active),0.021,-0.019,0.043,-0.072,-0.353
COPS4 (UniProt Q9BT78),-0.002,0.061,0.13,-0.004,0.036,-0.006,0.054,0.024,-0.009,-0.002,0.015,0.043,0.01,-0.004,-0.014,0.009,-0.008,-0.048,-0.019,0.028
CSE1L (UniProt P55060),-0.005,0.056,0.064,-0.033,0,0.052,0.012,-0.044,0.028,-0.04,0.001,-0.028,0.033,-0.011,-0.144,-0.145,-0.029,-0.027,-0.008,-0.02
CS (UniProt O75390),0.028,0.035,0.033,0.002,0.051,-0.009,0.072,-0.064,-0.015,0.035,0.02,-0.004,0.002,-0.04,-0.178,-0.148,-0.069,-0.05,0.02,0.008
CHAMP1 (UniProt Q96JM3),0.083,0.004,0.075,0.03,0.023,0.014,-0.01,-0.06,0.004,0.064,0.047,0.066,-0.207,0.033,-0.036,-0.047,-0.015,0.034,0.004,-0.23 (active)
CMTR1 (UniProt Q8N1G2),-0.005,0.105,0.031,0.013,0.048,0.012,0.012,0.036,0.01,0.018,-0.007,-0.011,-0.014,-0.026,-0.024,-0.011,-0.002,-0.029,-0.007,0.169
